This is an account of results in PubChem BioAssay (NCATS).

A number with no mark means an inactive call. Inconclusive results are not listed. Calls of active or inactive are those of the source. Unless noted, calls come from the whole dose curve; as a rule, active = well fitted curve in the direction sought with a large enough effect; inconclusive = small, poorly fitted or top-dose-only effect, or another doubt; inactive = no such curve, though single readings can be large; an effect the other way counts as inactive or inconclusive.

Experiment [1] in a line: Viability counterscreen for antagonist of constitutive androstane receptor (CAR) against the NCATS DSHEA and TCM libraries (AID 1794837).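 Note: compound exposure lasted 24 h before viability reading; 0% is about no effect.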 In a few lines: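 Cells: HepG2 line carrying CYP2B6 reporter and hCAR, seeded and attached 5 h. Then pin-transferred test substances plus agonist CITCO at 48 uM final; 24 h incubation; fluorogenic viability reagent, 1 h.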
Experiment [2] in a line: Viability counterscreen for agonist of constitutive androstane receptor (CAR) against the NCATS DSHEA and TCM libraries (AID 1794838).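 Note: HepG2 cells with CYP2B6 reporter and hCAR plus 0.75 µM PK11195 antagonist; 0% is about no effect.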 In a few lines:
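Cell health was measured as CellTiter-Fluor signal in HepG2-CYP2B6-hCAR cells treated for 24 h with substances alongside the hCAR antagonist PK11195 (0.75 uM final).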

Experiment [3] is described as follows: HepG2 viability counterscreen (readout 2: ATP content) against the NCATS DSHEA and TCM libraries (AID 1794840). Note: 0% is about no effect. In outline:
(§1)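 Same wells read twice: first fluorescence from cleaved GF-AFC substrate (25 uM final, 30 min, 37C) for live-cell protease, then CellTiter-Glo luminescence after 30 min at room temperature for ATP. HepG2 cells were exposed ~24 h to substances.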

The nature of experiment [4]: HepG2 viability counterscreen (readout 1: protease activity) against the NCATS DSHEA and TCM libraries (AID 1794841).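 Note: cells exposed to compounds for about 24 h before the protease read; 0% is about no effect.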 In a few lines: as §1
Experiment [5] addresses Cytochrome P450 3A4 (Homo sapiens) (UniProt P08684). In words: qHTS for inhibitors of CYP3A4 against the NCATS DSHEA and TCM libraries (AID 1919971).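 For activity change, negative = inhibition: % is set by controls: 0 for no effect and ±100 for the full control effect; inhibition lowers luminescence from luciferin made by CYP3A4.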 Note: potency is the fitted concentration of half-maximal effect. In a few lines:
(§2)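 Read-out is luminescence after P450-Glo detection (30 min, RT). Before that: 15 min compound–enzyme preincubation, then 30-45 min reaction with 1x NADPH regeneration solution, substrate concentration isoform-specific.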

The target in experiment [6] is Cytochrome P450 2D6 (Homo sapiens) (UniProt P10635). The experiment in a line: qHTS for inhibitors of CYP2D6 against the NCATS DSHEA and TCM libraries (AID 1919972). Note: % is set by controls: 0 for no effect and ±100 for the full control effect. In outline: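 Luminescent P450-Glo read-out of CYP2D6 turnover of a luciferin substrate after NADPH-driven reaction of 30-45 min at room temperature. Compounds were first preincubated 15 min with enzyme at titrated concentrations; quinidine was the intraplate control.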

Experiment [7] has as its target Cytochrome P450 2C9 (Homo sapiens) (UniProt P11712). The experiment in a line: qHTS for inhibitors of CYP2C9 against the NCATS DSHEA and TCM libraries (AID 1919973).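 For activity change, negative = inhibition: luminogenic pro-luciferin CYP2C9 substrate turned into luciferin with NADPH regeneration; series mostly up to about 34 µM; % is set by controls: 0 for no effect and ±100 for the full control effect.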 Note: potency is the fitted concentration of half-maximal effect. In a few lines:
as §2

Experiment [8] is described as follows: KB-3-1 P-gp reporter qHTS against the NCATS DSHEA and TCM libraries (AID 1919975). Note: 0% is about no effect. In outline: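 KB-3-1 parental line, 1536-well qHTS: cells seeded, ~4 h attachment, pintool compound addition, ~72 h at 37C, then CellTiter-Glo, 30 min RT, luminescence. Concentration-response format.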
The target of experiment [9] is Cytochrome P450 1A2 (Homo sapiens) (UniProt P05177). In words: qHTS for inhibitors of CYPIA2 against the NCATS DSHEA and TCM libraries (AID 1919976).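 For activity change, negative = inhibition: light from luciferin formed by CYP1A2 from a pro-luciferin substrate; series mostly up to about 37 µM; % is set by controls: 0 for no effect and ±100 for the full control effect.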 Note: potency is the fitted concentration of half-maximal effect. In outline:
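CYP1A2 + luciferin substrate, 100 mM KPO4-type buffer; cmpd 15 min RT; 1x NADPH regen, 30-45 min RT dark; detection reagent 30 min RT; luminescence. Minus-enzyme wells as background; furafylline intraplate control.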

The nature of experiment [10]: qHTS Counterscreen for compound interference against the NCATS DSHEA and TCM libraries (AID 1919978).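 Note: compounds preincubated with 1 µM D-luciferin or buffer before detection reagent; % of control where 0% means no effect.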 The following applies: firefly luciferase detection reagent interference, luminescence. In a few lines:
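Compounds, titrated from 19.5 nM to 39.8 uM final, were pinned onto 1 uM D-luciferin or plain 100 mM potassium phosphate. After 15 min at room temperature, luciferin detection reagent was added for 30 min before the luminescence read.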

Experiment [11] is described as follows: Dual reporter qHTS for agonist of Pregnane X Receptor (hPXR) against the NCATS DSHEA and TCM libraries: Fluorescence readout (AID 1920058). Note: 0% is about no effect. In a few lines: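 HepG2 hPXR-Luc, 2000 cells/well, 5 h attach; cpds ~24 h, 37 °C/5% CO2; CellTiter-Fluor 1 h; fluor. Ex/Em 405/540 nm = viability.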
Experiment [12] deals with Nuclear receptor subfamily 1 group I member 2 (Homo sapiens) (UniProt O75469). In words: Dual reporter qHTS for agonist of Pregnane X Receptor (hPXR) against the NCATS DSHEA and TCM libraries: Luminescence readout (AID 1920059). Note: 0% is about no effect. In a few lines:
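hPXR-Luc HepG2 cells, 2000/well in 5% charcoal-stripped FBS medium, attached 5 h, then exposed 24 h at 37C to compounds. Viability by CellTiter-Fluor, then luciferase luminescence with ONE-Glo.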

Experiment [13] shares this target. In words: Dual reporter qHTS for antagonist of Pregnane X Receptor (hPXR) against the NCATS DSHEA and TCM libraries: Luminescence Readout (AID 1920060). Note: 0% is about no effect. In outline: (§3)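 Rifampicin-stimulated (2 uM final) hPXR-luciferase HepG2 cells were treated for 24 h with DSNP/TCM substances. Viability came from CellTiter-Fluor fluorescence, reporter activity from ONE-Glo luminescence.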

Experiment [14] in a line: Dual reporter qHTS for antagonist of Pregnane X Receptor (hPXR) against the NCATS DSHEA and TCM libraries: Fluorescence Readout (AID 1920061). Note: 0% is about no effect. In a few lines:
as §3

The target in experiment [15] is Mitogen-activated protein kinase 10 (Mus musculus) (UniProt Q61831). In words: JNK3 AlphaScreen Assay (AID 530; active = well fitted curve in either direction with a large enough effect, not every such curve was filed as active;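 note: kinase came from lysate of stimulated human HepG2 cells; signal reports phosphorylation of biotinylated GST-cJun 1-79 at Ser73 with 10 µM ATP; series mostly up to about 57 µM; % is set by controls: 0 for no effect and ±100 for the full control effect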). In outline: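 Pre-activated (IL-1β/TNFα) JNK3 in HepG2 lysates phosphorylates biotin-GST-cJun(1-79), 10 uM ATP; anti-phospho-cJun(Ser73) AlphaScreen read at room temperature, pH 7.6 Tris buffer. Compounds pre-incubated 15 min as titrations.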
Experiment [16] addresses Cytochrome P450 2C19 (Homo sapiens) (UniProt P33261). The experiment in a line: qHTS for inhibitors of CYP2C19 against the NCATS DSHEA and TCM libraries (AID 1919974).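 Note: luminescence from luciferin released by CYP2C19 oxidation of a pro-luciferin substrate.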 Note: potency is the fitted concentration of half-maximal effect. In outline:
as §2

Chain of Nuclear receptor subfamily 1 group I member 2 (Homo sapiens) (O75469 whole entry, looked up): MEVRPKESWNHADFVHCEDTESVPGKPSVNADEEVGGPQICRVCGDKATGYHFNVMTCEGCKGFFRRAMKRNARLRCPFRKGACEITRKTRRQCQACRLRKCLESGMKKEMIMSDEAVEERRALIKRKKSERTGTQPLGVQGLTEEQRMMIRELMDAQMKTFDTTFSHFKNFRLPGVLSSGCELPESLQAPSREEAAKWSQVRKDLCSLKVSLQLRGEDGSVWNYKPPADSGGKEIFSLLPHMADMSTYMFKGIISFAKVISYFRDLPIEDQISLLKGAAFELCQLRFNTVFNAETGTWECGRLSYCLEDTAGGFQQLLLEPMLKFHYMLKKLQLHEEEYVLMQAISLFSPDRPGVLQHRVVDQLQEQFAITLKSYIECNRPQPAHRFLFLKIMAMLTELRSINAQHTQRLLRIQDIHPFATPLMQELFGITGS
Chain of Cytochrome P450 3A4 (Homo sapiens) (P08684 whole entry, looked up, canonical isoform): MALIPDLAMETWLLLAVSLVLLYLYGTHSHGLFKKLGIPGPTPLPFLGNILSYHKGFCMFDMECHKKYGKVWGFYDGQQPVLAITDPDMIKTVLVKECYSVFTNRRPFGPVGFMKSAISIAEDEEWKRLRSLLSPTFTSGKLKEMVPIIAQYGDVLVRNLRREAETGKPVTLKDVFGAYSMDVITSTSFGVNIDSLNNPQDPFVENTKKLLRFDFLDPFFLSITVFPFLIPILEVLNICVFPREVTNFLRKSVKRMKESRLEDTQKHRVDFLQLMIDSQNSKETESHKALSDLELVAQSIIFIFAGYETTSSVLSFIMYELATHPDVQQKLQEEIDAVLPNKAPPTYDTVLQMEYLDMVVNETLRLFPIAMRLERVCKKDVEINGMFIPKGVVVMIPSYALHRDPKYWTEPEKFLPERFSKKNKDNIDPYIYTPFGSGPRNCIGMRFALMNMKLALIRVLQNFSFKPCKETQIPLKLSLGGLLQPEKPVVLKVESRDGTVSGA
Chain of Cytochrome P450 2C9 (Homo sapiens) (P11712 whole entry, looked up): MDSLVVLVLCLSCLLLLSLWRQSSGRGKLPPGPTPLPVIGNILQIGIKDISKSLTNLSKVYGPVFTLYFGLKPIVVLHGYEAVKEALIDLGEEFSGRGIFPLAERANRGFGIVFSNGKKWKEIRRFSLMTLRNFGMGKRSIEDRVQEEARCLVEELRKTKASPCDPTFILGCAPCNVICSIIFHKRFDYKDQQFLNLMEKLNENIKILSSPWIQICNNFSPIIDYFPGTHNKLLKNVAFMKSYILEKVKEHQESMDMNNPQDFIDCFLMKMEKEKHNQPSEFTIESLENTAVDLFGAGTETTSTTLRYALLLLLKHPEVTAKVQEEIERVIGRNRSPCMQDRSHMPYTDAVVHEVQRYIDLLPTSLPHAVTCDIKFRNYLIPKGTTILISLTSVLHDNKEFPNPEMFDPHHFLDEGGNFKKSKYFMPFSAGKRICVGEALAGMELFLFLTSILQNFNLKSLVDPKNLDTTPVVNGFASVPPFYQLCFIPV
Chain of Cytochrome P450 1A2 (Homo sapiens) (P05177 whole entry, looked up): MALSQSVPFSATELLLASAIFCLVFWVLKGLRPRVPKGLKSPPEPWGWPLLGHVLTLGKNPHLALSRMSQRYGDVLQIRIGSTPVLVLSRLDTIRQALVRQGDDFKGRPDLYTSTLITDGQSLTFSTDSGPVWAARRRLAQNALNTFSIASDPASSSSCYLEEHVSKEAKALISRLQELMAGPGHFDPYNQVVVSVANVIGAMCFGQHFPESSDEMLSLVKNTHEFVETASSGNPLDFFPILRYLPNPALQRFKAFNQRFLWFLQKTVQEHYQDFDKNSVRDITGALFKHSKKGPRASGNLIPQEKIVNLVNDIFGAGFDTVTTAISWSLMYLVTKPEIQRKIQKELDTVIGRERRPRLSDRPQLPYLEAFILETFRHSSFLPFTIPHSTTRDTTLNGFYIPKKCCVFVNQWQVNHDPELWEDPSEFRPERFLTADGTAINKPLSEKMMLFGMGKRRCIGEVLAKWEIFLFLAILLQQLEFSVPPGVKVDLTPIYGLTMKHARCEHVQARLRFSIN
Chain of Cytochrome P450 2D6 (Homo sapiens) (P10635 whole entry, looked up): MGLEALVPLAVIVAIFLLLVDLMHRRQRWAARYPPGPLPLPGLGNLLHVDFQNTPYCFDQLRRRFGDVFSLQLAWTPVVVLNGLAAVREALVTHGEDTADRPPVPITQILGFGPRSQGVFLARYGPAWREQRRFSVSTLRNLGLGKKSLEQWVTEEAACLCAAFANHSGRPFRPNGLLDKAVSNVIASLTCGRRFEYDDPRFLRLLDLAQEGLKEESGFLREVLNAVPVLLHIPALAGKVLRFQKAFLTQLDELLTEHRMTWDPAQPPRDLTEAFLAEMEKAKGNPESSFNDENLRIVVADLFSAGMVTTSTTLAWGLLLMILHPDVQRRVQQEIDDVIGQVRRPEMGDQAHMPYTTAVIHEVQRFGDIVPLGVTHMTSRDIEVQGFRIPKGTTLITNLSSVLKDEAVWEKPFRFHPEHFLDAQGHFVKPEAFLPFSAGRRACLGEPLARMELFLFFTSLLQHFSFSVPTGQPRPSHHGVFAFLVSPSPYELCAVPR
Chain of Cytochrome P450 2C19 (Homo sapiens) (P33261 whole entry, looked up): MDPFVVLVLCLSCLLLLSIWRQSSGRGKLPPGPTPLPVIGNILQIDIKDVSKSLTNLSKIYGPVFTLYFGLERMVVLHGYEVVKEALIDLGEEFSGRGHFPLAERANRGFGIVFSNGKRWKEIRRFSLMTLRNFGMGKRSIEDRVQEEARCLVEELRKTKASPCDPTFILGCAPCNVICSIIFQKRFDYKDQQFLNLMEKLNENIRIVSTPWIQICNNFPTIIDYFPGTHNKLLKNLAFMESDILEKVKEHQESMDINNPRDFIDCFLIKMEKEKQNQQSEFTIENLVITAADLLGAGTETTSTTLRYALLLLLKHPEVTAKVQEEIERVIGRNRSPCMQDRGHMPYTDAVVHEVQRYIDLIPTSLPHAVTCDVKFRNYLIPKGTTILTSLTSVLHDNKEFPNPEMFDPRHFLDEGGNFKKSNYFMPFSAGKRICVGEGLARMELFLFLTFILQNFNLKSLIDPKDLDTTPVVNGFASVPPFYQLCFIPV

With `CC(C)(O)[C@@H]1CC[C@](C)([C@H]2[C@@H](O)C[C@@]3(C)[C@@H]4C[C@H](O)[C@H]5C(C)(C)[C@@H](O[C@@H]6OC[C@@H](O)[C@H](O)[C@H]6O[C@@H]6O[C@H](CO)[C@@H](O)[C@H](O)[C@H]6O)CC[C@@]56C[C@@]46CC[C@]23C)O1`, the result in experiment [1], in [2], in [3], in experiment [4], in [8] and in [11] was inactive. For the same molecule, the result in [13] and in experiment [14] was inactive. Further, the Potency entry in experiment [5], in experiment [6], in [7], in [9] and in experiment [12] was “inactive” throughout. Moreover, the max response in experiment [10] was 4.11%.

As to `CC1=C2[C@H](/C=C(\C)C(=O)O)CC[C@@H](C)[C@H]2CC1`, the Potency result in [15], in experiment [5], in experiment [6], in experiment [9] and in experiment [12] was “inactive” each time. Besides, the outcome in experiment [1], in experiment [2], in experiment [3], in [4], in experiment [8] and in experiment [11] was inactive. Moreover, the result in experiment [13] and in experiment [14] was inactive. Further, in [10], the max response is 1.69%.

As to `C=C/C(C)=C/C/C=C(\C)CCC=C(C)C`, the molecule was classed as inactive in [1], in experiment [2], in experiment [3], in experiment [4], in experiment [8] and in experiment [11]. Also, the call in experiment [13] and in [14] was inactive. The Potency in experiment [5] was 28.2 µM (active); in experiment [7], 35.5 µM (active); in [16] it was 31.6 µM (active). The Potency entry in experiment [6] and in [9] was “inactive” each time. Also, the max response in [10] is 2.78%.

With `CC1(C)CC[C@]2(C(=O)O)CC[C@]3(C)C(=CCC4[C@@]5(C)CC[C@H](O)[C@@](C)(CO)C5CC[C@]43C)[C@H]2C1` (some centres not stated), the molecule was classed as inactive in experiment [1], in [2], in experiment [3], in [4], in experiment [8] and in [11]. For the same molecule, the call in experiment [13] and in experiment [14] was inactive. In addition, the Potency entry in [6], in experiment [7], in [9] and in experiment [12] was “inactive” in each case. Also, in experiment [10], the max response is -0.0807%.

Regarding `CC1=CC[C@H](C(C)C)C=C1`, the result in [1], in experiment [2], in [3], in experiment [4], in experiment [8] and in experiment [11] was inactive. Moreover, the call in experiment [13] and in experiment [14] was inactive. Besides, the Potency in experiment [5] was 35.5 µM (active); in experiment [16] it was 39.8 µM (active). In addition, the Potency result in experiment [6] and in experiment [9] was “inactive” each time. The max response in experiment [10] is 0.517%.

With `COc1ccc(/C=C/c2cc(OC)cc(=O)o2)cc1`, the Potency entry in experiment [15], in experiment [5], in [6] and in [7] was “inactive” throughout. The molecule was called inactive in [1], in experiment [2], in experiment [3], in experiment [4], in [8] and in experiment [11]. The result in experiment [13] and in experiment [14] was inactive. Moreover, in experiment [9], the Potency is 10 µM (active). The max response in experiment [10] is 0.752%.

With `CCCCCCCCCCCCCCCCCCCCCCCCCCCCCCO`, the viability change, negative = cytotoxic in [1] is -4.15% [at 5 µM]. Moreover, the activity change, negative = cytotoxicity in [2] was 8.74% [at 5 µM]. The activity change, negative = cytotoxic in experiment [3] is -1.11% [at 3.42 µM]. Besides, the activity change, negative = inhibition was 5.84% [at 3.42 µM] in experiment [4]; 9.22% [at 4.27 µM] in experiment [5]; -0.757% [at 4.27 µM] in experiment [6]; 4.8% [at 4.27 µM] in [7]; 9.51% [at 4.27 µM] in [16]; -11% [at 3.26 µM] in [8]. The activity change, negative = inhibition was 15.7% [at 4.62 µM] in experiment [9], -14.7% [at 5 µM] in experiment [13] and 2.96% [at 5 µM] in experiment [14]. Besides, the max response in [10] was -2.33%. For the same molecule, the activation is 1.05% [at 5 µM] in experiment [11] and -7.37% [at 5 µM] in experiment [12].
